From PubChem BioAssay
Most compounds without a hit are left out; they make up all but 2.2% or so of the library.
NPR2 activator: GC-B (human) receptor activation | hit rate 0.11% among 370,000 | P20594 | activation, % at 10 µM | HEK293-GC-B cells, CNP EC30, cGMP TR-FRET; 0% at EC30 CNP, 100% saturating CNP;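 active = activation at 10 µM reaching about 35% in either raw or pattern-adjusted values, limit read from the data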
ADAM10 inh: ADAM10 inhibition, QFRET primary screen; O14672; recombinant ADAM10, EDANS/DABCYL FRET peptide cleavage, 3 h; inhibition, % at 7 µM; hit rate 0.62% among 370,000;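 active = inhibition above a per-campaign cutoff equal to the mean of compounds falling between control-based bounds plus 3 SD, cut at about 20% in these data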;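 note: 0% = DMSO wells while the 100% control is not disclosed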
NPR1 activator: GC-A (human) enzyme activation; P16066; HEK293 GC-A cells, cGMP TR-FRET, EC30 ANP; 0% at EC30 ANP, 100% saturating ANP; activation, % at 10 µM; hit rate 0.14% among 370,000; AID 1671463; in the data active = activation above about 40%
ADAM17 inh: inhibits human ADAM17 | P78536 | hit rate 0.83% among 370,000 | inhibition, % at 6.95 µM | recombinant ADAM17, EDANS/DABCYL FRET peptide cleavage;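 active = inhibition above the mean of compounds lying between control limits plus 3 SD, set per campaign, cut at about 8.5% in these data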;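 note: 0% = DMSO-only wells as the low control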
proKLK7 act: proKLK7 (human) activation, primary screen | hit rate 0.9% among 370,000 | activation, % at 7 µM | AID 652039 | purified proKLK7, EDANS-DABCYL substrate fluorescence; 100% is mature enzyme control, 0% vehicle;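 active = activation above the mean of all tested compounds plus 3 SD, computed per campaign excluding outliers beyond control limits, cut at about 13% in these data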
KLK7 act conf: confirmation of human kallikrein-7 zymogen activators; shares compounds with proKLK7 act; purified proKLK7, EDANS-DABCYL substrate fluorescence; scaled: vehicle 0, mature enzyme 100; activation, % at 7 µM; hit rate 68% among 3,200; AID 686949;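 active = activation, as change over the incubation, above the mean of all tested compounds plus 3 SD, cut at about 13% in these data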
EDANS-DABCYL int: optically interferes with EDANS-DABCYL signal, flagging KLK7 hits; hit rate 80% among 3,200; shares compounds with proKLK7 act; activation, % at 7 µM; AID 686952; EDANS-DABCYL substrate fluorescence interference, no enzyme, 4 h; solvent 0%, active enzyme control 100%;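 active = activation above the all-compound mean plus 3 SD, ignoring values outside control-based bounds, cut at about 4.8% in these data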;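 note: value is the 4 h activation minus the activation read at time zero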
* marks the source's active call; other numbers are inactive results; i = inactive; . = no result given; ! = not confirmed by another sample.

SMILES	NPR2 activator	ADAM10 inh	NPR1 activator	ADAM17 inh	proKLK7 act	KLK7 act conf	EDANS-DABCYL int
CN(C)c1ccc(/C=N\NC(=O)c2cccc(S(=O)(=O)N(C)C)c2)cc1	-13	2	1	5	1	.	.
CC(C)Cn1c(N)c(C(=O)NCC2CCCO2)c2nc3ccccc3nc21 (configuration not stated)	3	i	15	i	-28	.	.
CCOCCCn1c(=N)c(C(N)=S)cc2c(=O)n3cccc(C)c3nc21	1	i	9	-246	29*	2	3
Cc1cc(OCc2nn[nH]n2)c2c(C)c(CC(=O)O)c(=O)oc2c1	2	i	1	-234	12	.	.
O=C(Cn1nnc(-c2ccc(N3CCOCC3)cc2)n1)c1ccc(F)cc1	0	-4	-1	-1	0	.	.
CC(=O)c1ccc(NC(=O)CSc2nnc(-c3ccco3)c(-c3ccco3)n2)cc1	-1	-6	-3	-1	0	.	.
CC(C)c1cc(C(=O)NCCc2cccs2)c(N)s1	1	-4	5	0	0	.	.
COC(=O)c1ccccc1NC1CC(=O)N(c2c(C)cccc2C)C1=O (configuration not stated)	4	i	0	-265	88*	48*	49*
CC(=O)N1CCC2(CC1)CC(=O)c1cc(OCC(=O)NCc3ccc(C)cc3)ccc1O2	9	i	0	-437	35*	26*	46*
C=CCC12C=C(OC)C(=O)C(C1=O)C1c3ccccc3CC12 (configuration not stated)	-7	-4	1	-2	0	.	.
CCCCc1cc(=O)oc2c(CN(CC)CC)c(O)c(Cl)cc12	-1	i	6	i	63*	70*	71*
C=CCc1c(C)nc(-c2ccccc2)nc1N/N=C/c1ccccc1	3	-2	0	2	14*	1	1
CC/C(C)=N/N1C(=O)c2ccccc2NC1(C)CC (configuration not stated)	6	i	2	-172	19*	45*	39*
O=c1nc2n(CCO)c3ccccc3cc-2c(=O)[nH]1	1	i	5	-194	18*	48*	54*
CCOCCC(=O)Nc1ccc2c(c1)c(=O)n(C)n2CC=C(C)C	-4	i	1	-457	26*	15*	17*
C=CS(=O)(=O)c1c2cc(OC)ccc2nc2ccc(OC)cc12	-6	i	17	-199	22*	-36	-29
CC(C)(C)C(=O)OC12CCCN(C1)/C(=C/c1cccc(Cl)c1)C2 (configuration not stated)	3	3	1	3	0	.	.
C=C(C)Cn1c2ccc(NC(=O)NCc3ccc(F)cc3)cc2c(=O)n1C	2	i	-3	i	30*	10	15*
Cc1coc2c1c(C)cc1oc(=O)c(CC(=O)NCC(=O)O)c(C)c12	3	i	1	-374	16*	57*	59*
C[C@H]1O[C@@H](n2c3ccc(Cl)cc3c3ccc4c5cc(Cl)ccc5[nH]c4c32)[C@H](O)[C@H](O)[C@H]1O	-10	-92	3	-32	2	.	.
Cc1ccc(NC(=O)OC2CC3CC2[C@H]2CCCCN2[C@H]3Cc2ccccc2)cc1 (some centres not stated)	1	1	-5	0	0	.	.
Cc1cc(N2CCN(C)CC2)nc2ccc(NC(=O)c3ccc4c(c3)OCO4)cc12	8	-7	4	-1	19*	7	6.9*
CN(C(=O)c1cccnc1)c1nnc(-c2ccccn2)s1	-2	-204	-8	-65	73*	39*	37*
O=C(c1cc2c(ccc3ccccc32)oc1=O)N1CCCC1	6	i	3	i	24*	49*	53*
COCC#Cc1ccc(CC[C@H]2O[C@H]3CC[C@@H](CO)O[C@H]3C[C@H]2n2cc(C3CC3)nn2)cc1	4	-1	-1	5	0	.	.
Cc1cc2oc(=O)c3c(c2cc1OC(=O)c1ccco1)CCCC3	-4	-7	-1	-4	1	.	.
